{
  "source": "PubChem BioAssay AID1347417",
  "about": "(National Center for Advancing Translational Sciences (NCATS), 2020)",
  "note": "The whole screen tested about 120,000 compounds, of which about 5,300 (4.4%) were called active. Not shown: some 22% with an inconclusive outcome. The call rests on the fitted dose curve; in most records, active means well fitted inhibition curve with a large enough effect; inconclusive means small, poorly fitted or top-dose-only effect; inactive means no such curve, though single readings can be large or run the other way. Many of the other results were omitted from the sample, so actives are more common in it than they were. Potency means the concentration at half of the fitted maximal effect.",
  "data": [
    {"test": "qHTS Primary assay for Inhibitors of Plasmodium falciparum Dd2 growth in vitro; further: nearly all actives have a fitted effect of over 65% in size;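 on activity, negative = inhibition: plate controls were DMSO vehicle for no effect and reference drug for full effect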", "settings": "P. falciparum Dd2 growth, SYBR Green, 72 h; series mostly up to 28.9 µM; activity, negative = inhibition: at the top concentration", "summary_of_the_method": "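Infected erythrocytes (Dd2, 0.3% parasitemia, 2.5% hematocrit final) are added to compound in RPMI-1640/Albumax II medium, grown 72 h at 37C in low oxygen, then lysed with saponin/Triton-X containing SYBR Green and read by fluorescence.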", "values": [
      {"smiles": "O=C(C1CCCO1)N1CCC2(CC1)NCCc1c2[nH]c2ccccc12", "note": "(stereo not given)", "activity, negative = inhibition": "-8.14% (inactive)"},
      {"smiles": "CCOc1cc(C2C(C(=O)Nc3ccc(OC)cc3)=C(C)Nc3nc(SC)nn32)ccc1O", "note": "(stereo not given)", "activity, negative = inhibition": "7.6% (inactive)"},
      {"smiles": "CN1CCC2(C1)CN(CC1CCOCC1)c1ccc(C(=O)NCCCn3ccnc3)cc12", "note": "(stereo not given)", "outcome": "inactive [at 44.1 µM]"},
      {"smiles": "CCNC(=O)N[C@H]1C[C@@H](Cc2cc(CC(C)C)on2)C1(C)C", "outcome": "inactive; activator [at 44.1 µM]"},
      {"smiles": "OC1(CN2CCC(CCn3cccn3)CC2)CNCCOC1", "note": "(stereo not given)", "activity, negative = inhibition": "-13.6% (inactive)"},
      {"smiles": "CCN1c2cc(C(=O)NC3CCN(Cc4ccccc4)CC3)ccc2C(=O)N2CCCCC21", "note": "(stereo not given)", "Potency": "7.94 µM (active)"},
      {"smiles": "O=C1CCNCCCOCCN1", "outcome": "inactive"},
      {"smiles": "CCNc1ncc(CN2CCN(c3cccc(C(F)(F)F)c3)CC2)cn1", "Potency": "11.2 µM (active)"},
      {"smiles": "COc1cccc(C(=O)c2sc3nc(-c4ccccc4)cc(C(F)(F)F)c3c2N)c1", "activity, negative = inhibition": "-9.26% (inactive)"},
      {"smiles": "Cc1ccc(C)c(Oc2c(C(F)(F)F)oc3c(CN4CCN(C)CC4)c(O)ccc3c2=O)c1", "Potency": "0.501 µM (active)"},
      {"smiles": "O=C1CN(Cc2cc3cc4c(cc3[nH]c2=O)OCO4)CCCN1", "activity, negative = inhibition": "-6.4% (inactive)"},
      {"smiles": "CC(=O)N[C@@H]1Cc2ccccc2[C@H]1n1ccnc1-c1cc2n(n1)CCNC2", "activity, negative = inhibition": "-0.272% (inactive)"},
      {"smiles": "CC(=O)Nc1cccc(NC(=O)C2CC(=O)N(c3n[nH]c4ccccc34)C2)c1", "note": "(stereo not given)", "activity, negative = inhibition": "-10.6% (inactive)"},
      {"smiles": "Cc1cc(C)cc(C(=O)NCCc2noc(C)n2)c1", "activity, negative = inhibition": "-20.8% (inactive)"},
      {"smiles": "Clc1ccccc1C1(c2ccnc(NCCn3cccn3)n2)CCNCC1", "activity, negative = inhibition": "-4.47% (inactive)"},
      {"smiles": "COc1ccc(N2CCC(NC(=O)c3ccc4[nH]ccc4c3)C2=O)cc1", "note": "(stereo not given)", "activity, negative = inhibition": "-7.21% (inactive)"},
      {"smiles": "COc1ccc(-c2nn3c(-c4ccc(OC)cc4)nnc3c3ccccc23)cc1", "activity, negative = inhibition": "31.5% (inactive)"},
      {"smiles": "COC(=O)c1ccc(NC(=O)c2cccc3c2C(=O)N(C2CCCCC2)C3)cc1", "activity, negative = inhibition": "16.6% (inactive)"},
      {"smiles": "CCOc1cccc(CN2CCC3(CC2)CN(C)CC3COC)c1", "note": "(stereo not given)", "Potency": "4.47 µM (active)"},
      {"smiles": "O=C1CO[C@H]2CN(C3CCOCC3)C[C@H]2N1c1ccccc1", "activity, negative = inhibition": "-6.35% [at 44.1 µM] (inactive)"},
      {"smiles": "Cc1ccc(S(=O)(=O)c2c(Nc3cccc(Cl)c3)sc(C(=O)c3ccc4c(c3)OCO4)c2N)cc1", "Potency": "7.94 µM (active)"},
      {"smiles": "Cc1ccc(NC2=C(c3ccc(C(F)(F)F)cc3)C(=O)c3ccccc32)cc1F", "Potency": "0.178 µM (active)"},
      {"smiles": "Cc1n[nH]c(C)c1CCC(=O)N[C@@H]1CN(S(C)(=O)=O)C[C@H]1CN(C)C", "activity, negative = inhibition": "52.8% (inactive)"},
      {"smiles": "CC1=C[C@@H](CNC(=O)CCC(=O)O)[C@H](C(C)C)C[C@H]1Cc1nc2ccccc2n1C", "outcome": "inactive [at 44.1 µM]"},
      {"smiles": "Cc1cc2nc3n(c(=O)c2n1CC(=O)NC(C)CCc1ccccc1)CCCC3", "note": "(stereo not given)", "outcome": "inactive"},
      {"smiles": "COCC1CN(C(C)=O)CC12CCN(C(=O)NCc1cccc(OC)c1)CC2", "note": "(stereo not given)", "activity, negative = inhibition": "10.7% (inactive)"},
      {"smiles": "COc1ccc(C(=O)N[C@H](c2cnn(C)c2)C2CC(O)C2)c(F)c1F", "note": "(stereo not given in full)", "activity, negative = inhibition": "-3.56% (inactive)"},
      {"smiles": "COc1ccccc1N1CCN(C(=O)c2ccccc2-c2ncc[nH]2)CC1=O", "activity, negative = inhibition": "5.23% (inactive)"},
      {"smiles": "COc1cccc([S+](=O)([O-])N2CCCC3(CC(c4cccc(C(F)(F)F)c4)=NO3)C2)c1", "note": "(stereo not given)", "activity, negative = inhibition": "1.81% (inactive)"},
      {"smiles": "Cc1cc(CNC(=O)C2CCCN(C3CCN(CCc4ccccc4)CC3)C2)on1", "note": "(stereo not given)", "activity, negative = inhibition": "-24.4% (inactive)"},
      {"smiles": "COc1ccccc1CNC(=O)CCn1c(=O)c2ccccc2n(CC(=O)Nc2cccc(Cl)c2)c1=O", "activity, negative = inhibition": "-26.5% (inactive)"},
      {"smiles": "COc1cccc(N2C(=O)NC(=NC3CCCCC3)C23CCN(CC2CC2)CC3)c1", "activity, negative = inhibition": "-3.09% (inactive)"},
      {"smiles": "COc1ccc(-c2nc(C(C)C)nc3c2CCN([S+](=O)([O-])c2cccc(C(F)(F)F)c2)CC3)cc1", "Potency": "7.08 µM (active)"},
      {"smiles": "O=C(NC1CCCC1)N1CC2CC(C1)[C@H]1CCCC(=O)N1C2", "note": "(stereo not given in full)", "activity, negative = inhibition": "6.81% (inactive)"},
      {"smiles": "CCOc1ccc(C2C(C(=O)Nc3ccc(Cl)cc3)=C(C)Nc3nc(C(F)(F)F)nn32)cc1", "note": "(stereo not given)", "Potency": "2.82 µM (active)"},
      {"smiles": "COc1ccc(C(=O)N2CCc3nc(C(C)C)nc(-c4ccc(Cl)cc4)c3CC2)cc1", "Potency": "11.2 µM (active)"},
      {"smiles": "COc1ccc(-c2nc(CN3CCC(C(=O)NCc4ccccc4)CC3)c(C)o2)cc1OC", "outcome": "inactive"},
      {"smiles": "COCCNc1ncccc1-c1noc([C@@H]2CCCN2Cc2ccc3c(c2)OCO3)n1", "activity, negative = inhibition": "-24% [at 44.1 µM] (inactive)"},
      {"smiles": "COc1ccc(-c2cc(-c3ccccc3)nc3c2COc2ccc(Cl)cc2-3)cc1", "outcome": "inactive; activator; fitted 0.4467 uM"},
      {"smiles": "COc1ccc(-c2cc(-c3ccc(F)cc3)nc3c2COc2ccccc2-3)cc1", "outcome": "inactive"},
      {"smiles": "Fc1ccc(-c2nc(Nc3cccc(Cl)c3)nc3c2COc2ccccc2-3)cc1", "Potency": "11.2 µM (active)"},
      {"smiles": "COc1ccc(Cl)cc1C(=O)N1CCN(c2cc(C(F)(F)F)nc(C)n2)CC1", "activity, negative = inhibition": "-20.6% (inactive)"},
      {"smiles": "COc1ccc(C(=O)N2CCOC3(CCN(C(=O)c4c(C)noc4C)CC3)C2)cc1", "activity, negative = inhibition": "38.2% (inactive)"},
      {"smiles": "CCc1ccc(Sc2cc(C(=O)NCCCOC(C)C)c3ccccc3n2)cc1", "activity, negative = inhibition": "-12.5% (inactive)"},
      {"smiles": "Cc1ccc(N(CC(=O)NCC(C)c2ccccc2)S(=O)(=O)N(C)C)cc1", "note": "(stereo not given)", "activity, negative = inhibition": "24.7% (inactive)"},
      {"smiles": "CCC1=Nc2cc(C(=O)NCC(C)c3ccccc3)ccc2Sc2ccc(C)cc21", "note": "(stereo not given)", "Potency": "11.2 µM (active)"},
      {"smiles": "COCCNC(=O)c1ccc2c(c1)N=C(C)c1cc(C)ccc1S2", "outcome": "inactive"},
      {"smiles": "CC1=Nc2cc(C(=O)NCc3ccc(C)cc3)ccc2Sc2ccc(Cl)cc21", "activity, negative = inhibition": "-2.44% (inactive)"},
      {"smiles": "CCC1=Nc2cc(C(=O)NCCCOC(C)C)ccc2Sc2ccc(C)cc21", "Potency": "12.6 µM (active)"},
      {"smiles": "O=C(c1ccc(OC(F)(F)F)cc1)N1CCC(n2cc(-c3nc(C4CC4)no3)nn2)C1", "note": "(stereo not given)", "activity, negative = inhibition": "-8.12% (inactive)"},
      {"smiles": "O=C(c1ccoc1)N1CCC(N2CC3CC(C2)[C@H]2CCCC(=O)N2C3)CC1", "note": "(stereo not given in full)", "activity, negative = inhibition": "-7.89% (inactive)"},
      {"smiles": "Cc1ccc(Cc2ccccc2C(=O)N2C[C@@H](CN(C)CCO)[C@@H](CO)C2)cc1", "activity, negative = inhibition": "-19.7% (inactive)"},
      {"smiles": "Cc1ccc(C(=O)N2CCC(CCC(=O)N3CCc4ccccc4C3)CC2)cc1", "outcome": "inactive"},
      {"smiles": "Cc1ncc2n1C(=O)N(C1CCN(C(=O)c3ccc(Cl)cc3)CC1)C2", "activity, negative = inhibition": "14.4% (inactive)"},
      {"smiles": "CCNS(=O)(=O)c1cc(-c2nnc(Nc3cccc(C(F)(F)F)c3)c3ccccc23)ccc1C", "activity, negative = inhibition": "-7.56% (inactive)"},
      {"smiles": "Cc1ccc(-c2nnc(Nc3ccc(OCC(N)=O)cc3)c3ccccc23)cc1S(=O)(=O)NCC1CCCO1", "note": "(stereo not given)", "Potency": "1.12 µM (active)"},
      {"smiles": "COC(=O)c1c(NC(=O)c2ccccc2)c2cc(NC(C)C)cnc2n1CC1CCCO1", "note": "(stereo not given)", "activity, negative = inhibition": "4.39% (inactive)"},
      {"smiles": "Cc1ccc(-c2nnc(Nc3cccc(Br)c3)c3ccccc23)cc1S(=O)(=O)NCC1CCCO1", "note": "(stereo not given)", "Potency": "11.2 µM (active)"},
      {"smiles": "Cc1ccc(Nc2nnc(-c3ccc(C)c(S(=O)(=O)N4CCCCC4)c3)c3ccccc23)cc1", "activity, negative = inhibition": "-8.84% (inactive)"},
      {"smiles": "COCCNS(=O)(=O)c1cc(-c2nn3c(C)nnc3c3ccccc23)ccc1C", "activity, negative = inhibition": "-3.2% (inactive)"}
    ]}
  ]
}
